Laboratory results published in PubChem BioAssay (Tox21).
Values joined by “and” are separate entries in the source; they are usually repeats but may differ in a detail not shown here. Identical values can stand only once. Results filed as inconclusive are left out. Where a call stands in place of a potency, no number is given. A structure can be active in one record and inactive in another. Active and inactive are the calls of the source. Calls follow the shape of the dose curve; as a rule, active = well fitted cell-killing curve with a large enough effect in the repeat runs; inconclusive = weak or mixed curves, or effect the other way; inactive = no such curve, though single readings can be large or run the other way. Residues, ends and D or L forms follow the SMILES beside them.

Assay: qHTS assay for identifying genotoxic compounds that show differential cytotoxicity against isogenic chicken DT40 cell lines with known DNA damage response pathways - wild type cell line (AID 743012); also: nearly all actives have a fitted effect of over 60% in size
Details: DT40 wild type chicken cells viability, CellTiter-Glo, 40 h; series mostly up to 68.4 µM
Source text: U.S. Tox21 Program National Center for Advancing Translational Sciences [NCATS] NIH Chemical Genomics Center [NCGC] U.S. Environmental Protection Agency [EPA] National Institutes of Environmental Health Sciences [NIEHS] National Toxicology Program [NTP] U.S. Food and Drug Administration [FDA] Tox21 Assay Overview: DNA repair pathways play a critical role in cellular homeostasis by repairing DNA damage induced by endogenous processes and xenobiotics. Isogenic chicken DT40 cell lines deficient in different DNA repair pathways can be used to identify genotoxic compounds and aid in characterizing the nature of the DNA damage induced. Two DNA repair-deficient cell lines with disrupted genes, Rad54/Ku70 or Rev3, were used to screen the Tox21 10K compound library. Possible genotoxicity was based on the presence of a significant increase in cytotoxicity in one or more of the DNA repair-deficient cell lines compared to that observed in the parental DNA repair-proficient cell line. CellTiter Glo viability assay (Promega, Madison, WI) was used to measure cell viability in these cells after compound treatment. This assay includes the data from the wild type cell line.
Tox21 Assay Protocol Summary: 300 DT40 wild type cells in 5 uL/well were dispensed into white, solid-bottom 1536-well plates using a Multidrop Combi (ThermoFisher Scientific, Waltham, MA) dispenser. After the assay plates were incubated at 37 C/5% CO2 for approximately 0.5 hour, 23 nL of compounds dissolved in DMSO, positive controls or DMSO only was transferred into the assay plate by a pintool work station (Kalypsys, San Diego, CA). The assay plates were incubated at 37 C/5% CO2 for 40 hours. After 5 uL per well of CellTiter-Glo reagent was added into each well of the assay plates, the plates were incubated for 30 min at room temperature and the luminescence intensity of the plates was measured using a ViewLux (PerkinElmer, Shelton, CT) plate reader.
Potency is read from the fitted curve at half-maximal effect.

Row | Compound | Potency
1 | CC(C)[C@@H]1CC[C@@H](C)C[C@H]1O | inactive
2 | O=C(O)C(=O)O | inactive
3 | O=C(O)c1[nH]n(-c2ccc(S(=O)(=O)O)cc2)c(=O)c1N=Nc1ccc(S(=O)(=O)O)cc1 | inactive
4 | COc1ccc2[nH]cc(CCNC(C)=O)c2c1 | inactive
5 | CCOc1ccc(NC(=O)CC(C)O)cc1 (stereo not given) | inactive
6 | C/C=C/c1ccc(OC)cc1 | inactive
7 | O=C(O)c1cccnc1 | inactive
8 | Cn1cc[nH]c1=S | inactive
9 | NC(=O)NC1NC(=O)NC1=O (stereo not given) | inactive
10 | COc1c2occc2cc2ccc(=O)oc12 | inactive
11 | O=S(=O)(O)c1ccc2cc(O)ccc2c1 | inactive
12 | NC(N)=NC(=O)c1nc(Cl)c(N)nc1N | inactive
13 | NS(=O)(=O)c1cc(C(=O)O)c(NCc2ccco2)cc1Cl | inactive
14 | Nc1ccc(O)c(C(=O)O)c1 | inactive
15 | NC(N)=O | inactive and 24.3 µM (active)
16 | O=NO | inactive
17 | Cc1ccc(S(=O)(=O)NC(=O)NN2CCCCCC2)cc1 | inactive
18 | CC1(C)[C@@H]2CC[C@@]1(C)C(=O)C2 | inactive
19 | Nc1ccc(S(=O)(=O)Nc2nccs2)cc1 | inactive
20 | CC(O)C(=O)O (stereo not given) | inactive

Row | Compound | Potency
21 | CCCNC(=O)NS(=O)(=O)c1ccc(Cl)cc1 | inactive
22 | CC(C)(Oc1ccc(C2CC2(Cl)Cl)cc1)C(=O)O (stereo not given) | inactive
23 | C[C@]12C=CC(=O)C=C1CC[C@@H]1[C@@H]2[C@@H](O)C[C@@]2(C)[C@H]1CC[C@]2(O)C(=O)CO | inactive
24 | Cc1ccc(O)cc1 | inactive
25 | CC(=O)NS(=O)(=O)c1ccc(N)cc1 | inactive
26 | CCCCCCCCCCCCCCCC(=O)O | 11.9 µM (active) and inactive
27 | O=C(O)CCC(=O)O | inactive
28 | Nc1ccc(S(=O)(=O)c2ccc(N)cc2)cc1 | inactive
29 | Cc1noc(NS(=O)(=O)c2ccc(N)cc2)c1C | inactive
30 | CCCCC(CC)COC(=O)/C=C/c1ccc(OC)cc1 (stereo not given) | inactive
31 | CCCC(CCC)C(=O)O | inactive
32 | COC(=O)[C@H](Cc1ccccc1)NC(=O)[C@@H](N)CC(=O)O (H-Asp-Phe-OMe) | inactive
33 | Cc1cc(=O)[nH]c(=S)[nH]1 | inactive
34 | CCCN(CCC)S(=O)(=O)c1ccc(C(=O)O)cc1 | inactive
35 | O=C(O)CS | inactive and 61.6 µM (active)
36 | Oc1ccc(/C=C/c2cc(O)cc(O)c2)cc1 | 7.17 µM (active) and 30.6 µM (active)
37 | NNC(=O)c1ccncc1 | inactive
38 | NC(=O)c1cnccn1 | inactive
39 | CNC[C@H](O)c1cccc(O)c1 | inactive
40 | Nc1ccc(C(=O)O)cc1 | inactive
